Bioassay records deposited in PubChem BioAssay by The Scripps Research Institute Molecular Screening Center.
MITF primary: MITF inhibitors, primary screen, biochemical, AlphaScreen, human; AID 1259374, 2018; 650,000 tested, 0.91% active; Microphthalmia-associated transcription factor (Homo sapiens), O75030; inhibition, % at 2.6 µM; AlphaScreen MITF homodimerization, bead proximity signal; in the data active = inhibition above about 50%
Target sequence (O75030 whole entry, looked up): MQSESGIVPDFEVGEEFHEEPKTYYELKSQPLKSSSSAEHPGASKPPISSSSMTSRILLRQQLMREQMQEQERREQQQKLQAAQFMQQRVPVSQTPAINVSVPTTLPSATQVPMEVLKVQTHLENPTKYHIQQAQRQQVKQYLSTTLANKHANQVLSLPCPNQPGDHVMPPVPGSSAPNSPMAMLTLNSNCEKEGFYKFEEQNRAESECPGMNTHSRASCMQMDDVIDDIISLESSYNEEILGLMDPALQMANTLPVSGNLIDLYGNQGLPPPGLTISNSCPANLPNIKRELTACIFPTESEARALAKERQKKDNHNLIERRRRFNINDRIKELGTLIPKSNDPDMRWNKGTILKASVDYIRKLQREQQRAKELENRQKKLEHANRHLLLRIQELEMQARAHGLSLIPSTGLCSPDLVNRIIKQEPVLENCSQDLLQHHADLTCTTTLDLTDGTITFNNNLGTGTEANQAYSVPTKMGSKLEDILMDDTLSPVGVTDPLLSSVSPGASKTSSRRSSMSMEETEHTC
TEAD-YAP block: TEAD-YAP interaction inhibition, primary screen, TEAD-YAP interaction inhibitor project, luminescence, HEK-TIYL cells; AID 1259422, 2018; 640,000 tested, 1.4% active; TEAD-Gal4/YAP UAS-luciferase luminescence; inhibition, % at 9.12 µM; in the data active = inhibition above about 32%
FBW7 activator: FBW7 E3 ligase activators, primary screen, biochemical, AlphaScreen, human; F-box/WD repeat-containing protein 7 (Homo sapiens), Q969H0; AlphaScreen FBW7–phospho-cyclin E peptide binding, activator screen; 650,000 tested, 0.13% active; normalized activity (activation), % at 26.1 µM; AID 1259310, 2017; in the data active = normalized activity above about 1.9%;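 note: purified mutant Fbw7 with reduced substrate affinity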
GPR151 ag: activators of human GPR151, primary screen, cell-based, PathHunter beta-arrestin, luminescence. G-protein coupled receptor 151 (Homo sapiens), Q8TDV0. PathHunter beta-arrestin GPR151 cells. activation, % at 11.2 µM. 650,000 tested, 1% active. AID 1508602, 2020; in the data active = activation above about 4.9%
Each line names hits and unclear results; the compound was inactive in the other large screens; ! = not confirmed by another sample. In the library only some 3.4% were active in any assay of this set; here they are far more common.

Cc1ccc(-c2nnc(Nc3ccccc3)o2)cc1	TEAD-YAP block 44
NC(=O)COc1ccc(-c2ccccc2)cc1	none
Cc1[nH]n(-c2ccccc2)c(=O)c1/C=N/NC(=O)c1ccc(O)cc1O	MITF primary 58.8
CCCCN(C)Cc1cc(Cl)ccc1[N+](=O)[O-]	none
Nc1ccc2oc(-c3cc(Br)ccc3Cl)nc2c1	TEAD-YAP block 41
COc1cc(-c2nc(Nc3ccc(C)cc3)c3ccccc3n2)cc(OC)c1OC	TEAD-YAP block 55.3
O=C(NC(=O)C(Cl)(Cl)Cl)OCN1C(=O)c2ccccc2C1=O	none
Oc1ccc(/C=N/Nc2ccc(Cl)nn2)c(O)c1	MITF primary 55
CC(=O)OC1c2ccccc2NC(c2ccccc2)C1(C)C (stereo not given)	none
COC(=O)NCCOC(=O)Nc1ccc(C)cc1	none
O=C(NCc1ccccc1)C1CCN(C(=O)Nc2ccccc2)CC1	none
COc1c(OC(C)=O)ccc(/C=N/NC(=O)COc2c(C)cccc2C)c1[N+](=O)[O-]	none
CCN(CC)C(=O)CSc1nc2n[nH]c(C)c2c(=N)n1-c1ccc(Oc2ccccc2)cc1	TEAD-YAP block 42.3
Nc1ccc(NC(=O)CN2CCCCC2)cc1	FBW7 activator 2.0
O=[N+]([O-])c1cccc(C=Nc2ccc(F)cc2)c1O	none
CC(C)c1cc(CNC(=O)c2cc(COc3cccc4cnccc34)on2)on1	none
CCC(C)NC(=O)c1cc(-c2ccc(O)cc2)on1 (stereo not given)	none
Cc1ccc(NS(=O)(=O)c2ccccc2F)cc1C	none
Oc1c(C(Nc2ccccn2)c2ccccc2F)ccc2cccnc12 (stereo not given)	TEAD-YAP block 84
Cc1cccc(NC(=O)c2ccc(N3C(=O)C4C5C=CC(C6CC56)C4C3=O)cc2)c1 (stereo not given)	none
Cc1ccccc1NCC(=O)N/N=C\c1cccc(C)c1O	none
CCN(Cc1ccccc1)S(=O)(=O)c1cc(C(=O)Nc2cccc(Cl)c2)ccc1F	TEAD-YAP block 58.3
Cc1ccccc1OCC(=O)Nc1ccc(Oc2ccc3c(c2)C(=O)NC3=O)cc1	TEAD-YAP block 52
CNC(=O)c1ccccc1Nc1cc(Nc2cccc(C)n2)ncc1C(F)(F)F	TEAD-YAP block 82
COc1ccc(CN2CCN(C3CCCC3)CC2)cc1OC	none
c1ccc(Nc2nc(Nc3ccc(N4CCOCC4)cc3)c3[nH]cnc3n2)nc1	none
C/C(=N\NC(=O)c1ccc([N+](=O)[O-])cc1Cl)c1ccc(O)cc1O	none
Cc1c(Br)c(C(F)(F)F)nn1CC(=O)NCc1ccc(F)cc1C(F)(F)F	TEAD-YAP block 36
CCOC(=O)COc1c(I)cc(C(=O)O)cc1OCC	none
COc1ccc(CCNc2nc(-c3cccc(C(C)=O)c3)nc3c2ncn3-c2ccsc2)cc1	none
CC(C)N(CCNC(=O)c1cnc(Oc2ccccc2)s1)C(C)C	none
NC(=O)c1sc2nc3c(cc2c1N)CCCCC3	TEAD-YAP block 67.7
Oc1ccc(CCNc2nc(Nc3ccccc3)nc3nc[nH]c23)cc1	TEAD-YAP block 52
CC(CCCC(C)(C)O)NC(=O)c1cc(COc2ccc3ncccc3c2)on1 (stereo not given)	TEAD-YAP block 33.3
CNC(=O)c1ccccc1Nc1cc(Nc2ccc(N3CCOCC3)cn2)ncc1C(F)(F)F	TEAD-YAP block 86
O=S(=O)(Nc1ccc(Cl)c2cccnc12)c1ccccc1	TEAD-YAP block 53
Brc1ccc(Nc2nc(NCc3ccco3)c3ccccc3n2)cc1	none
CCOC(=O)c1c(/N=c2\oc3c(OC)cccc3cc2C(=O)Nc2cccc(C)c2)sc2c1CCCC2	none
Cc1ccc2c(c1)cc1c(=O)n(CC(=O)NCc3ccccc3)nc(C)n12	none
CC(=O)N(C)C1=C(N2CCOCC2)C(=O)c2ccccc2C1=O	TEAD-YAP block 84
Cc1ccc(C2NNC(=O)C2NC(=O)c2ccc(F)cc2)cc1 (stereo not given)	none
CCCOc1ccc(NC(=O)C2CC(=O)N(CCNc3ccc([N+](=O)[O-])cn3)C(=Nc3ccc(Cl)cc3)S2)cc1 (stereo not given)	none
Oc1ccc(/C=N/Nc2nn[nH]n2)cc1O	MITF primary 52.3
O=C(CC1c2ccccc2Oc2ccccc21)Nc1ccccn1	none
CCCN(c1ccc(OCC)cc1)c1ncnc2nc[nH]c12	none
Cc1nc2c(c(=O)[nH]1)CN(C(=O)C1(c3ccc(Cl)cc3)CCC1)CC2	none
CCn1c(SCC(=O)Nc2ccc(OC)cc2)nnc1-c1ccc2[nH]c(C)c(C)c2c1	none
CC(C)C(=O)N1CCN(c2ccc(NC(=O)COc3ccccc3[N+](=O)[O-])cc2)CC1	TEAD-YAP block 50
C/C(=N\Nc1nc2ccccc2s1)c1ccc(F)cc1	TEAD-YAP block 33.8
Cc1ccc([N+](=O)[O-])cc1NC(=O)C(Cc1ccccc1)N1C(=O)c2ccccc2C1=O (stereo not given)	none
CC(=O)Nc1ccc(S(=O)(=O)Nc2c(C)nn(C)c2C)cc1	none
CCOC(=O)C1=C(C)NC2=C(C(=O)CC(c3cccs3)C2)C1c1cccs1 (stereo not given)	TEAD-YAP block 51!
Clc1ccc(-n2ncc3c(N4CCCCCC4)ncnc32)cc1	TEAD-YAP block 90.5
Nc1c(C(=O)c2cc3ccccc3o2)oc2ccc(Br)cc12	none
CC(=O)c1cccc(-c2nc(NCCc3ccc(O)cc3)c3ncn(-c4ccccc4)c3n2)c1	TEAD-YAP block 72
Cc1cc(C(=O)N/N=C/c2cc([N+](=O)[O-])ccc2O)c2ccccc2n1	MITF primary 102
Cc1cccc(-n2nc3c(c2NC(=O)C2(c4ccc(Cl)cc4)CCCC2)CSC3)c1C	none
COc1ccc(CCNc2ncnc3c2nc(-c2ccc(N4CCOCC4)nc2)n3C(C)C)cc1	TEAD-YAP block 59
Cc1ccc(S(=O)(=O)Nc2ccccc2C(=O)Nc2nc(-c3ccccc3)cs2)cc1	TEAD-YAP block 34
O=C(CN1C(=O)c2ccccc2S1(=O)=O)c1ccccc1	TEAD-YAP block 54
Cn1nc(-c2ccc(Cl)cc2)cc1NC(=O)CCl	TEAD-YAP block 46.1
CC(=O)Nc1nc(-c2nc3ccccc3s2)cs1	TEAD-YAP block 38.1
COc1ccc(-c2cc(N)n(S(=O)(=O)c3ccc(OC)c(OC)c3)n2)cc1	none
COc1ccc(CNc2nc3ccc(-c4ccncc4)cc3s2)cc1	FBW7 activator 60.2
O=C(NCc1ccccc1)/C(=C\c1ccc(Cl)cc1)NC(=O)c1ccco1	none
COc1c(NC(=O)Nc2ccccc2C)cc([N+](=O)[O-])c(OC)c1C	TEAD-YAP block 45
CC(=O)NC(c1ccc(Br)cc1)c1ccc2cccnc2c1O (stereo not given)	TEAD-YAP block 83
CCCS(=O)(=O)N1CCN(Cc2ccc(OC)cc2OC)CC1	none
